# The sample as a whole holds a higher share of hits than the screen did.
# ST2 IL33 inh: blocks human ST2 binding to IL-33; AlphaLISA ST2-Fc/biotin-IL-33 interaction, 1 h; 78,000 compounds, 2.3% hits; inhibition, % for hits at 17 µM; Q01638; in the data active = inhibition above about 30%
# Target sequence (Q01638 whole entry, looked up): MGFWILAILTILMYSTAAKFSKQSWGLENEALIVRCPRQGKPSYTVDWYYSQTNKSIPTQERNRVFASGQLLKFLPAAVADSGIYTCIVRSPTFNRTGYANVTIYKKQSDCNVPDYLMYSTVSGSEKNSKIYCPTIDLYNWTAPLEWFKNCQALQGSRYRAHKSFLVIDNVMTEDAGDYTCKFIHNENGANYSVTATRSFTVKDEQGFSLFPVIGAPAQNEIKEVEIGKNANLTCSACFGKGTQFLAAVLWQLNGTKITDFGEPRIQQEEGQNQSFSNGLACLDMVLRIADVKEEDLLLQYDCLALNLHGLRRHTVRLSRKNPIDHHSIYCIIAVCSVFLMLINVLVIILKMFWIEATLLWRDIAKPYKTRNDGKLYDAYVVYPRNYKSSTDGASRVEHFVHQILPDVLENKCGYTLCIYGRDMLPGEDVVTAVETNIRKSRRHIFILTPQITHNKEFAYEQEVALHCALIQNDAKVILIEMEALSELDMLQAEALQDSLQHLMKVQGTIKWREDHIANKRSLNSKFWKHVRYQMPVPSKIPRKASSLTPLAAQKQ
# The depositor's hits bear a star; i = inactive; ! = repeats disagree.
SMILES,ST2 IL33 inh
Cc1cccc(C(=O)Nc2ccc3ncccc3c2)c1,i
COc1ccc(C(=O)Nc2ccc(N3CCCC3)cc2)cc1,59%*
O=C1NC(=O)/C(=C/c2ccc(-c3cccc(Cl)c3Cl)o2)N1,i
O=C(CN1C(=O)CC(c2ccccc2)=Nc2ccccc21)Nc1ccccc1Cl,i
CC(=O)Nc1ccc(NC2=CC(=NS(=O)(=O)c3ccccc3)c3ccccc3C2=O)cc1,83%*
Cc1ccc(Cl)cc1NC(=O)c1ccccc1C(=O)Nc1cc(Cl)ccc1C,i
Cn1c(=O)n(C)c2cc(CNC(=O)Cc3c[nH]c4ccccc34)ccc21,30%*
COc1cccc(C(=O)Nc2ccc(Nc3nc(C)cc(Nc4ccccc4)n3)cc2)c1,i
O=[N+]([O-])c1ccc(S(=O)(=O)c2nc3ccccc3s2)c(Cl)c1,54%*
Cc1ccccc1N1CCN(Cc2ccc(Br)s2)CC1,i
CC(=O)Nc1ccc(N=Cc2ccccc2O)cc1,i
Cc1nc(CCNC(=O)c2cnn(-c3ccccn3)c2C)sc1C,i
O=C1CCCN2N=C(SCC(=O)N3CCCC3)SC2=N1,i
COc1cc(/C=C/CO)ccc1O[C@@H]1O[C@H](CO)[C@@H](O)[C@H](O)[C@H]1O,i
O=C(O)C1C2C=CC(O2)C1C(=O)Nc1ccc2c(c1)OCO2 (stereo not drawn),31%*
O=C(NC1CCCCC1)c1cc2cc3ccc(Cl)cc3nc2o1,43%*!
CC(C)c1ccc(S(=O)(=O)N=C2C=CC(=O)c3ccccc32)cc1,45%*
Cc1nn(C)c(C)c1C(C)NC(=O)c1cccc(Cn2cccn2)c1 (stereo not drawn),i
O=[N+]([O-])c1ccccc1S(=O)(=O)N1CCN(Cc2ccccc2Cl)CC1,i
C=CCSC(C)C(=O)N1CCn2c(C(N)=O)cnc2C1 (stereo not drawn),i
CCOc1cc(/C=C2/Sc3ccccc3C2=O)ccc1O,59%*
N#C/C(=C\c1ccc(Cl)cc1)c1nc(-c2ccccc2)cs1,51%*
CN(C)C1(CNC(=O)c2ccc(C#CC(C)(C)O)o2)CCSC1 (stereo not drawn),i
CCOC(=O)C1C(=O)C=C(c2cccs2)CC1c1ccc(OC)c(OC)c1 (stereo not drawn),i
Cc1cc(Nc2ccc(N(C)C)cc2)c2cc(Cl)ccc2n1,39%*
SMILES,ST2 IL33 inh
Cc1cccc(OCC(=O)Nc2ccc(N3CCCC3)cc2)c1C,66%*
COC(=O)[C@@H]1CN(C(=O)c2cccs2)CCN1C(=O)c1cccnc1,i
Cc1ccc(NC(=O)CC(=O)NCc2nc(-c3cccc(C)c3)no2)cc1,i
COc1cc(NC(=O)CCC2CCCCC2)c(OC)cc1Cl,i
COc1cc(NS(=O)(=O)c2ccc(Cl)cc2)c(OC)cc1NC(=O)c1ccccc1,i
Cc1noc(C)c1C1CCCN1C(=O)c1cnn2ccn(C)c12 (stereo not drawn),i
Cc1ccc(C(=O)Nc2ccc(NC(=O)c3ccco3)cc2)c(Cl)c1,i
COc1ccccc1/C=C1\C(=O)N(c2ccc(Cl)cc2Cl)N=C1C,i
COc1ccc2cc(C3CN(C(=O)c4cc(N)n[nH]4)CCO3)ccc2c1 (stereo not drawn),i
CCOc1ccccc1/C=C1\N=C(c2ccc(Cl)cc2)OC1=O,i
CCc1nnc(NS(=O)(=O)c2ccc(N=Cc3ccc(N(CC)CC)cc3O)cc2)s1,i
CC1(C)C(=O)OC(c2ccccc2[N+](=O)[O-])C(C)(C)C1=O (stereo not drawn),i
N#C/C(=C\c1ccc(-c2ccc3c(c2)C(=O)NC3=O)o1)c1nc2ncc(Br)cc2[nH]1,33%*
CCn1c2ccccc2c2cc(NC(=O)CSc3cc(=O)n(C)c4ccccc34)ccc21,i
COc1ccc2c(-c3c(-c4ccccc4)ncn3CCO)cn(C)c2c1,i
COc1ccccc1NS(=O)(=O)c1ccc2[nH]c(=O)sc2c1,i
O=C(c1ccc(Cl)cc1)N1CCN(c2ccc([N+](=O)[O-])c3ncccc23)CC1,i
COc1ccc(OC)c(-c2cc(C(=O)Nc3sc4c(c3C(N)=O)CCC(C)C4)no2)c1 (stereo not drawn),i
O=c1oc2ccccc2c(O)c1C=Nc1cccc([N+](=O)[O-])c1,i
O=C1c2ccccc2C(=O)N1CCc1ccccc1,i
O=C(NC1CCCC1)c1ccc(Cl)cc1Cl,i
CCN(CC)c1ccc(C=Nc2cc(Cl)ccc2O)c(O)c1,i
NC(=S)c1ccc[n+]([C@@H]2O[C@H](COP(=O)([O-])OP(=O)(O)OC[C@H]3O[C@@H](n4cnc5c(N)ncnc54)[C@H](OP(=O)(O)O)[C@@H]3O)[C@@H](O)[C@H]2O)c1,i
CNC(=O)CCC(=O)N1CC[C@@H](c2ccc3ccccc3c2)[C@H](O)C1,i
COc1ccc(N2CCN(c3cc(N4CCN(C)CC4)ccc3[N+](=O)[O-])CC2)cc1,44%*
SMILES,ST2 IL33 inh
O=C(O)c1cccc(NC2=CC(=NS(=O)(=O)c3cccs3)c3ccccc3C2=O)c1,40%*
COc1ccc(OCC(=O)Nc2ccc(OC)cc2[N+](=O)[O-])cc1,i
CN(C)c1ccnc(Sc2ccccc2)c1C#N,i
O=C1CCC(CCC(=O)N2CCC(Sc3ccc(F)cc3)CC2)(Cc2cccs2)N1 (stereo not drawn),i
OCC1CCCN(Cc2ccc3c(c2)Cc2ccccc2-3)C1 (stereo not drawn),98%*
O=C(Nc1ccccc1F)c1cccs1,i
Cc1cc(Cl)ccc1NC(=O)CSc1cccc2cccnc12,i
CCCN(CCC)S(=O)(=O)c1cccc2nonc12,i
COc1ccc(S(=O)(=O)NCc2nc3cccnc3n2Cc2cccc(C)c2)cc1,i
Cc1cc(C)n(C2CCN(Cc3cccn3-c3ncccn3)C2)n1 (stereo not drawn),i
O=C1N=c2ccc(Br)cc2=C1c1sc(=O)[nH]c1O,i
CCN1C(=O)CC(c2ccccc2)Sc2ccccc21 (stereo not drawn),i
Cc1nc2ccc(CC(=O)N3Cc4cnc(CC(C)C)nc4C3)cc2[nH]1,i
COc1cc(-c2ccccc2C(F)(F)F)nc(N)n1,i
COc1ccccc1C1CC(c2ccccc2)=NN1C(=O)c1ccccc1 (stereo not drawn),i
CCOC(=O)C(CC)Sc1nc2c(c(=O)n1-c1ccccc1)SCC2 (stereo not drawn),i
CN1CC2(CCN(C(=O)c3cc(=O)n(-c4ccccc4)[nH]3)C2)OC1=O (stereo not drawn),i
COc1ccc(-c2ccnc(N[C@H]3CO[C@H]4[C@@H]3OC[C@@H]4NS(C)(=O)=O)n2)cc1,i
CCc1ccccc1NC(=O)c1cccc(C)c1,i
CCOc1ccccc1N1CCN(Cc2cc3c(cc2[N+](=O)[O-])OCO3)CC1,30%*
Cc1ccc(-n2c(SCC(=O)Nc3cccc(C(F)(F)F)c3)nc3c(c2=O)SCC3)cc1,i
CCCCNc1nc2c(c(=O)n(Cc3cccc(Br)c3)c(=O)n2C)n1C,32%*
CCC1=NN(C(=O)c2cccnc2)C(O)(c2ccc(Br)cc2)C1 (stereo not drawn),i
COc1ccc(CN2CCCCCC2)cc1,i
O=C(c1cccc2c1NC(c1ccc(Cl)cc1Cl)C1CC=CC21)N1CCCC1 (stereo not drawn),i
O=C(Nc1ccc2c(c1)OCO2)c1cc(-c2ccccc2O)on1,i
CCc1nnsc1-c1nc(C2CC2)nn1-c1ccccc1,i
O=C(CN1C(=O)/C(=C\c2cccc(Cl)c2)Sc2ccccc21)NCCN1CCOCC1,36%*
CCOc1ccc(NC(=O)c2cccc(S(=O)(=O)N3CCCCCC3)c2)cc1,i

# Assay outcomes (PubChem)
